A short description of experiment [1]: ATG_GLI_CIS: Attagene CIS-FACTORIAL HepG2 Assay for human Zinc Finger Protein GLI1 (AID 2282945). To be noted: HepG2, Attagene cis-factorial reporter mRNA, GLI element; actives raise or lower the signal. In a few lines: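 Transiently transfected HepG2 cells report endogenous transcription factor activity via cis-element-driven reporter units. After 24 h compound exposure, reporter mRNA was measured by RT-PCR with capillary electrophoresis; bidirectional fitting against DMSO baseline.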

The target in experiment [2] is Bile acid receptor (Homo sapiens) (UniProt Q96RI1). The experiment in a line: ATG_IR1_CIS: Attagene CIS-FACTORIAL HepG2 Assay for human Nuclear Receptor Subfamily 1 Group H Member 4 (NR1H4), IR1 submotif (AID 2282946). To be noted: IR1 reporter transcription, actives raise or lower the signal. The essentials:
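Fluorescence of capillary-separated, HpaI-digested RT-PCR reporter products gave IR1-element mRNA induction in HepG2 cells 24 h after dosing. Endogenous transcription factors drove the cis-regulated reporters; activity was fitted bidirectionally against DMSO.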

Experiment [3] can be described thus: ATG_GRE_CIS: Attagene CIS-FACTORIAL HepG2 Assay for human Glucocorticoid Response Elements (GRE) (AID 2282947). To be noted: HepG2 GRE cis-reporter, Attagene multiplex mRNA; actives raise or lower the signal. In a few lines: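 Read-out: fluorescent reporter-transcript fragments separated by capillary electrophoresis after RT-PCR. Transiently transfected HepG2 cells carrying cis-element-driven reporter units were dosed for 24 h; gain or loss of signal fitted against DMSO control.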

Experiment [4] in a line: ATG_ISRE_CIS: Attagene CIS-FACTORIAL HepG2 Assay for human Interferon Regulatory Factor 1 (IRF1) binding to an Interferon-Stimulated Response Element (ISRE) (AID 2282948). To be noted: HepG2 ISRE cis-reporter (Attagene), mRNA transcription readout; actives raise or lower the signal. The essentials: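 Multiplexed mRNA reporter readout in human liver HepG2 cells: cis-element-driven reporters transfected, compound added for 24 h, transcripts amplified, fluorescently labelled and sized by capillary electrophoresis; curve fitting bidirectional against DMSO.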

Experiment [5] is described as follows: ATG_M_32_CIS: Attagene CIS-FACTORIAL HepG2 Assay for M32 Transcription Factor (Internal Marker) (AID 2282949).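 Also: background control marker of the multiplexed CIS panel rather than a real target.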 To be noted: HepG2 Attagene cis-factorial M32 reporter, mRNA; actives raise or lower the signal. The essentials: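 Using DMSO as baseline, bidirectional curve fits were applied to reporter mRNA signals. These came from transiently transfected HepG2 cells exposed for 24 h, with RNA analysed by RT-PCR, FAM primer extension, HpaI digestion and CE.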

A short description of experiment [6]: ATG_M_06_CIS: Attagene CIS-FACTORIAL HepG2 Assay for M06 Transcription Factor (Internal Marker) (AID 2282950). To be noted: HepG2 Attagene CIS-FACTORIAL M06 internal marker reporter; actives raise or lower the signal. The essentials:
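Terse: HepG2, transient MRTU transfection (FuGene 6), 24 h dosing; total RNA, oligo(dT) RT, PCR, FAM label, HpaI cut, capillary electrophoresis; bidirectional fit vs DMSO baseline; background-control endpoint.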

The target in experiment [7] is Hypoxia-inducible factor 1-alpha (Homo sapiens) (UniProt Q16665). The experiment in a line: ATG_HIF1a_CIS: Attagene CIS-FACTORIAL HepG2 Assay for human Hypoxia Inducible Factor 1 (HIF1A) (AID 2282951). To be noted: HepG2 Attagene cis-factorial HIF1a reporter transcription; actives raise or lower the signal. In a few lines:
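After 24 h chemical exposure of reporter-transfected HepG2 cells, reporter cDNA was PCR-amplified, labelled by 6-FAM primer extension (2 min 95 C, 20 s 68 C, 10 min 72 C), HpaI-cut (2 h, 37 C) and analysed by CE.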

The target in experiment [8] is Hepatocyte nuclear factor 6 (Homo sapiens) (UniProt Q9UBC0). The experiment in a line: ATG_HNF6_CIS: Attagene CIS-FACTORIAL HepG2 Assay for human Hepatocyte Nuclear Factor 6 (HNF6) (AID 2282952). To be noted: HepG2 Attagene cis-factorial HNF6 reporter transcription; actives raise or lower the signal. The essentials: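 Endogenous transcription factor activity in human HepG2 liver cells was captured through cis-regulated reporter constructs. After 24 h treatment, reporter mRNA was measured by RT-PCR with capillary electrophoresis, and activity was fitted in both directions relative to DMSO.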

The target of experiment [9] is Heat shock factor protein 1 (Homo sapiens) (UniProt Q00613). The experiment in a line: ATG_HSE_CIS: Attagene CIS-FACTORIAL HepG2 Assay for human Heat Shock Transcription Factor 1 (HSE) (AID 2282953). To be noted: HepG2 HSE cis-reporter, Attagene RNA transcription; actives raise or lower the signal. The essentials: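 Read-out: fluorescence of reporter-specific RT-PCR fragments separated by capillary electrophoresis. HepG2 carrying transfected cis-element reporter units; 24 h dosing; activity fitted in both directions relative to DMSO baseline.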

Experiment [10] can be described thus: ATG_MRE_CIS: Attagene CIS-FACTORIAL HepG2 Assay for human Metal Responsive Element (MRE) (AID 2282954). To be noted: HepG2 MRE cis-reporter transcription, Attagene multiplex; actives raise or lower the signal. In a few lines:
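RT-PCR/capillary electrophoresis readout of reporter mRNA, 24 h post-dosing, in HepG2 cells transfected with multiplexed cis-regulated reporter constructs. Gain or loss of signal fitted bidirectionally against DMSO baseline.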

Experiment [11] is described as follows: ATG_PBREM_CIS: Attagene CIS-FACTORIAL HepG2 Assay for human Phenobarbital-responsive Enhancer Module (PBREM) (AID 2282955). To be noted: HepG2 PBREM cis-reporter, Attagene multiplexed transcription; actives raise or lower the signal. In a few lines: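 Measures endogenous factor action on a phenobarbital-responsive enhancer module. HepG2 transiently carrying cis reporters, 24 h treatment, mRNA read-out by RT-PCR plus capillary electrophoresis.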

Experiment [12] concerns the target Paired box protein Pax-6 (Homo sapiens) (UniProt P26367). The experiment in a line: ATG_Pax6_CIS: Attagene CIS-FACTORIAL HepG2 Assay for human Paired Box 6 (PAX6) (AID 2282956). To be noted: HepG2 CIS-FACTORIAL PAX6 reporter transcription, RNA readout; actives raise or lower the signal. The essentials: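 Fluorescent RT-PCR products separated by capillary electrophoresis report PAX6-linked promoter mRNA in HepG2 cells 24 h post-dose. Curves fitted bidirectionally, DMSO as negative control.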

Experiment [13] in a line: ATG_PPRE_CIS: Attagene CIS-FACTORIAL HepG2 Assay for human Peroxisome Proliferator-activated Response Element (PPRE) (AID 2282958). To be noted: HepG2 PPRE cis-element reporter, Attagene transcription factor profiling; actives raise or lower the signal. In a few lines:
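PPRE activity in HepG2: transient cis-reporter transfection, 24 h compound incubation, reporter mRNA by RT-PCR and CE fluorescence; gain/loss fitted against DMSO.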

Experiment [14] is described as follows: ATG_RORE_CIS: Attagene CIS-FACTORIAL HepG2 Assay for human RAR-related Orphan Receptor Element (RORE) (AID 2282959). To be noted: HepG2 Attagene cis-factorial RORE reporter, mRNA; actives raise or lower the signal. In a few lines:
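A 24-hour exposure of transfected HepG2 hepatoma cells precedes RNA isolation and reporter RT-PCR. Labeled products are digested with HpaI and resolved by capillary electrophoresis, with gain or loss of signal scored relative to DMSO.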

Experiment [15] is described as follows: ATG_Sox_CIS: Attagene CIS-FACTORIAL HepG2 Assay for human SRY-box transcription factor (SOX) (AID 2282960). To be noted: HepG2 Attagene cis-factorial SOX reporter, mRNA; actives raise or lower the signal. The essentials: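 HepG2, cis reporter units, 24 h exposure. Reporter mRNA: RT-PCR → FAM labelling → HpaI → CE fluorescence. Bidirectional fit vs DMSO.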

The target in experiment [16] is Transcription factor Sp1 (Homo sapiens) (UniProt P08047). The experiment in a line: ATG_Sp1_CIS: Attagene CIS-FACTORIAL HepG2 Assay for human Specificity Protein 1 (Sp1) (AID 2282961). To be noted: HepG2 Sp1 cis-reporter transcription, actives raise or lower the signal. The essentials: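 Liver-derived HepG2 cells, cis-element reporter library, 24 h treatment; RNA isolated, cDNA amplified with reporter-specific primers, FAM-labeled fragments sized on capillary analyzer. DMSO baseline, bidirectional curve fit.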

Experiment [17] is described as follows: ATG_SREBP_CIS: Attagene CIS-FACTORIAL HepG2 Assay for human Sterol Regulatory Element Binding (SREBP) (AID 2282962). To be noted: HepG2 Attagene cis-factorial SREBP reporter, mRNA; actives raise or lower the signal. In a few lines:
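Endogenous factor activity is measured in HepG2 through multiplexed reporter units under cis-element control. Following a 24 h incubation, reporter transcripts are reverse-transcribed, PCR-amplified and sized by capillary electrophoresis; activity is fitted in both directions relative to DMSO.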

The target in experiment [18] is Signal transducer and activator of transcription 3 (Homo sapiens) (UniProt P40763). The experiment in a line: ATG_STAT3_CIS: Attagene CIS-FACTORIAL HepG2 Assay for human Signal Transducer and Activator of Transcription 3 (STAT3) (AID 2282963). To be noted: HepG2, Attagene cis-factorial STAT3 reporter transcription; actives raise or lower the signal. In a few lines:
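Readout: fluorescent reporter mRNA fragments resolved by capillary electrophoresis. Setup: HepG2 transfected with MRTUs reporting endogenous transcription-factor activity, dosed 24 h. Gain or loss of signal fitted bidirectionally against DMSO control.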

Experiment [19] can be described thus: ATG_TA_CIS: Attagene CIS-FACTORIAL HepG2 Assay for human TA Basal Promoter (AID 2282964). To be noted: HepG2 Attagene CIS-factorial TA basal promoter reporter; actives raise or lower the signal. The essentials: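 Transfected HepG2, 24 h compound exposure; RNA → RT-PCR → FAM primer extension → HpaI cut → CE fluorescence. Gain/loss-of-signal fitted against DMSO negative control. Background-control readout.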

For orientation: AC50 means the concentration giving half of the maximal activity seen.

The structures appear in SMILES notation. Activity calls are given as the source filed them. The calls were made as follows: active = hit-call score of the fitted dose curve at least 0.9, where 1 is the maximum; inactive = score below 0.9.

Chain of Transcription factor Sp1 (Homo sapiens) (P08047 whole entry, looked up, the tested form may be a part): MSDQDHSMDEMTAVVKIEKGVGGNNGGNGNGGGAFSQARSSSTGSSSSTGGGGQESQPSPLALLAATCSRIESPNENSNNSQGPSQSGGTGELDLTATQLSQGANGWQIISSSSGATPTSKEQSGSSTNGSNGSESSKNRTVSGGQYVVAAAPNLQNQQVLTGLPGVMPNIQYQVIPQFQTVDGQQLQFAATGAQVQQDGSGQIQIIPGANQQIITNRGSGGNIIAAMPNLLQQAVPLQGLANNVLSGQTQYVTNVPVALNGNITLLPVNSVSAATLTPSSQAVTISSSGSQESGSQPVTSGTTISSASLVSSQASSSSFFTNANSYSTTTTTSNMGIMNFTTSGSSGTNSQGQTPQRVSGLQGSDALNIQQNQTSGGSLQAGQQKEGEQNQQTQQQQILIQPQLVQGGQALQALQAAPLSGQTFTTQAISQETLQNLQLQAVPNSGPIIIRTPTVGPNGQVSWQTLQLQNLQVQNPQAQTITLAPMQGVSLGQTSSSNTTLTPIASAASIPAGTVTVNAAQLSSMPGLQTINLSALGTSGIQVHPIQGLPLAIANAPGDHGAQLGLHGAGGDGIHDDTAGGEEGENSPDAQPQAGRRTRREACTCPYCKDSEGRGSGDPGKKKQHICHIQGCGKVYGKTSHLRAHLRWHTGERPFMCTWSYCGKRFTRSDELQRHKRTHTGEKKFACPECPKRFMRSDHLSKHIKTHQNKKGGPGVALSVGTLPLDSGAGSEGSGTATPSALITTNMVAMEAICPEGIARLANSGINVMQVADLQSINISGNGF
Chain of Hepatocyte nuclear factor 6 (Homo sapiens) (Q9UBC0 whole entry, looked up): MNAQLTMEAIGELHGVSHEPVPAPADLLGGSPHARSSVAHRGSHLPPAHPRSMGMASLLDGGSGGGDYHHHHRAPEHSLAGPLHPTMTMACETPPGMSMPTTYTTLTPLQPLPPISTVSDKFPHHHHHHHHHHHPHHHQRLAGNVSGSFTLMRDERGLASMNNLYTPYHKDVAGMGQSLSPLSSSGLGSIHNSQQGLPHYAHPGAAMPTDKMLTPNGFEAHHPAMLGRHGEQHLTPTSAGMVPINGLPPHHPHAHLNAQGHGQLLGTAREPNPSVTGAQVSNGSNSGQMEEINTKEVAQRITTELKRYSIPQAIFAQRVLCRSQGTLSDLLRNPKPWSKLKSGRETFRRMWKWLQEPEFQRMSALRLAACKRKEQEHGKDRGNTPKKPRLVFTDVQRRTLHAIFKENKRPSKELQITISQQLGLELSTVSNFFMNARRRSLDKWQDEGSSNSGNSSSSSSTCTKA
Chain of Paired box protein Pax-6 (Homo sapiens) (P26367 whole entry, looked up): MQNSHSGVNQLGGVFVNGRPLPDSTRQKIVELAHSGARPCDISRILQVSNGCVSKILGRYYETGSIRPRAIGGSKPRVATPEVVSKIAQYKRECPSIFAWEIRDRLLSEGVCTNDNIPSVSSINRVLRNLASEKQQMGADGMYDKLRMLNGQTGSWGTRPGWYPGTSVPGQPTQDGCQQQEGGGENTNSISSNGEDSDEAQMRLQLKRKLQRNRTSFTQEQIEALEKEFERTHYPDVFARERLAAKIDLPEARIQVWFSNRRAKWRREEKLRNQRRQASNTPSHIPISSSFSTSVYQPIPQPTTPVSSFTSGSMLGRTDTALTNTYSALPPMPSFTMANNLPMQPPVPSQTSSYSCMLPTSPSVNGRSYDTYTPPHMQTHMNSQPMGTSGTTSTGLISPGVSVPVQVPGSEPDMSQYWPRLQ
Chain of Heat shock factor protein 1 (Homo sapiens) (Q00613 whole entry, looked up, the tested form may be a part): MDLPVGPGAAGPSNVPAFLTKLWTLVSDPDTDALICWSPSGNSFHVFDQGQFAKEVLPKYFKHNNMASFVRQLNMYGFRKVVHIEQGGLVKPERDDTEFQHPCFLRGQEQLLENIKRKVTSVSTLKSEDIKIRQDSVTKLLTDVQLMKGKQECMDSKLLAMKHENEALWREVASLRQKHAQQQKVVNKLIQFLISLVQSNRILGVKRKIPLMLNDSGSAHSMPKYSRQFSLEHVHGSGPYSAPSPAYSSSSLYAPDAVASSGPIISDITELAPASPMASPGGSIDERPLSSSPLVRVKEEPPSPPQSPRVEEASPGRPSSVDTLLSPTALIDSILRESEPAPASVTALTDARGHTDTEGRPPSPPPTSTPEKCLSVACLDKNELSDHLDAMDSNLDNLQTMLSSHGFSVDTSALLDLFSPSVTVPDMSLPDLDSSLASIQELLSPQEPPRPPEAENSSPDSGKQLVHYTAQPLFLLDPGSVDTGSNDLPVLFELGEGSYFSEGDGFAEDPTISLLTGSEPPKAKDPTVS
Chain of Bile acid receptor (Homo sapiens) (Q96RI1 whole entry, looked up): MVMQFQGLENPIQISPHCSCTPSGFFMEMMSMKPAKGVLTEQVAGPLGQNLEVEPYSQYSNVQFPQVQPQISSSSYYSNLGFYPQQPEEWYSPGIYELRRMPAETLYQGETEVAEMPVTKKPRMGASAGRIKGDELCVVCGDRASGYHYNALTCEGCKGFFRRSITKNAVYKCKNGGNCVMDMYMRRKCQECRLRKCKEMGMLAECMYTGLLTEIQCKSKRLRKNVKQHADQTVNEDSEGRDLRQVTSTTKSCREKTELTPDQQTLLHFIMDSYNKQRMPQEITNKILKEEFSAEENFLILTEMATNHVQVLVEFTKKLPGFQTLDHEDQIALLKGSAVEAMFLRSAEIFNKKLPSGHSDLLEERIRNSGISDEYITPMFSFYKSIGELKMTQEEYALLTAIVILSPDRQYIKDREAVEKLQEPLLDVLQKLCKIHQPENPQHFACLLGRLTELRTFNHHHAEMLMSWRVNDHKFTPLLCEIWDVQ
Chain of Hypoxia-inducible factor 1-alpha (Homo sapiens) (Q16665 whole entry, looked up): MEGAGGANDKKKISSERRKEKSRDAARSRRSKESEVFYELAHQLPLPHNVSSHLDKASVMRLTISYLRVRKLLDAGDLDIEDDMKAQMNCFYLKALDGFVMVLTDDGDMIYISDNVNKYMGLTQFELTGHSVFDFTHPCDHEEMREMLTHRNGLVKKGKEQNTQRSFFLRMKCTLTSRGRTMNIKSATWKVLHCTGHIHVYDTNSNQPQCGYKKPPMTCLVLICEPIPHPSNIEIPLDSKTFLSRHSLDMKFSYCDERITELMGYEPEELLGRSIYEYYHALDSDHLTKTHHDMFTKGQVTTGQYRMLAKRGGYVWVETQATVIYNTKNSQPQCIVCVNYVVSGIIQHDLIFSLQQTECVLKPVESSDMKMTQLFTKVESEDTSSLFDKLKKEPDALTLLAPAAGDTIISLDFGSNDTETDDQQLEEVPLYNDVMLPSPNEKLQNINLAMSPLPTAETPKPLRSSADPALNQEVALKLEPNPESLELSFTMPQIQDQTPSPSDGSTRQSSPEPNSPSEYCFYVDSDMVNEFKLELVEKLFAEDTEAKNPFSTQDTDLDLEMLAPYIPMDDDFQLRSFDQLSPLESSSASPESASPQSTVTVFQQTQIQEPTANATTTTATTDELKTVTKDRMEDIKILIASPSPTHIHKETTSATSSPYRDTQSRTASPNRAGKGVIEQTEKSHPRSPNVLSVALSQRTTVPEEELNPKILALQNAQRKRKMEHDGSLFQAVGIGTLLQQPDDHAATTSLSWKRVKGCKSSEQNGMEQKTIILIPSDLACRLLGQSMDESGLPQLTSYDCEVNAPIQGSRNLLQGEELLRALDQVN
Chain of Signal transducer and activator of transcription 3 (Homo sapiens) (P40763 whole entry, looked up, the tested form may be a part): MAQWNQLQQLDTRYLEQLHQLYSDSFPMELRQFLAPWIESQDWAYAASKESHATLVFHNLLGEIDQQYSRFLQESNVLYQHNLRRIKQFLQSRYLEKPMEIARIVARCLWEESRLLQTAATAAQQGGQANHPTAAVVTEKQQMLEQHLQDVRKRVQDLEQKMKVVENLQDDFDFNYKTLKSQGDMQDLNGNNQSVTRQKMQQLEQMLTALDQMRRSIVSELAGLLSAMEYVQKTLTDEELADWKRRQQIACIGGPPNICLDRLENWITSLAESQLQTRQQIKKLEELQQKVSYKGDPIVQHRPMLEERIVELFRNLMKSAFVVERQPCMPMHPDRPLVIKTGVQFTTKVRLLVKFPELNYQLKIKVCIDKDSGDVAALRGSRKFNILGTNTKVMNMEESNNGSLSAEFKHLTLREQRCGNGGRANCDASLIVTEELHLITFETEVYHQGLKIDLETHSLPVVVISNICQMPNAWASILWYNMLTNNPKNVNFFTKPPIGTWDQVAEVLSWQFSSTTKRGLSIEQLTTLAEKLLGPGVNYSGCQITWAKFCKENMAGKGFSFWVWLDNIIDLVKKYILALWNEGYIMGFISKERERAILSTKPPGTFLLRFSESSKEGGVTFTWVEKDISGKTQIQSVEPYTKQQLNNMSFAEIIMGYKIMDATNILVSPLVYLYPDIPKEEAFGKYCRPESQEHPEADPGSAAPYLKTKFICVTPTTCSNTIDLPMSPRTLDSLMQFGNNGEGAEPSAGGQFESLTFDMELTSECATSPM

Consider `CC/C=C\CCOC(=O)c1ccccc1`, for which the molecule was called inactive in [1], in [2], in experiment [3], in [4], in experiment [5] and in experiment [6]. Further, the result in experiment [7], in experiment [8], in experiment [9], in experiment [10], in [11] and in experiment [12] was inactive. For the same molecule, the outcome in experiment [13], in experiment [14], in experiment [15], in [16], in experiment [17] and in experiment [18] was inactive. The call in experiment [19] was inactive.
In the case of `N=C(N)C(F)(F)C(F)(F)C(F)(F)C(F)(F)C(F)(F)C(F)(F)C(F)(F)F`, the call in [1], in experiment [2], in experiment [3], in experiment [4], in experiment [5] and in experiment [6] was inactive. The result in [8], in experiment [9], in experiment [10], in experiment [11], in experiment [12] and in [13] was inactive. Besides, the call in experiment [14], in experiment [15], in [16], in experiment [17], in [18] and in experiment [19] was inactive. Further, in [7], the AC50 is 242 µM (active).
On to `CCCCOCCOCCOC(=O)CCCCC(=O)OCCOCCOCCCC`, for which the result in experiment [1], in experiment [2], in experiment [3], in experiment [4], in [5] and in [6] was inactive. In addition, the call in experiment [7], in experiment [8], in [9], in experiment [10], in [11] and in experiment [12] was inactive. Moreover, the call in experiment [13], in experiment [14], in experiment [15], in experiment [16], in [17] and in [18] was inactive. Moreover, the molecule was classed as inactive in experiment [19].

The values are drawn from PubChem BioAssay (EPA / NIEHS).
